Experimental data: ChEMBL document CHEMBL3988442, “University of Dundee, Small-Polar-MMV Screening Library” (2021)
For some assays here: Results with a measured potency or affinity are listed apart.

Tests used:
Set-up in all cases: scale not given: direction of the effect not stated beside the values
[1] = target: Protein translocase subunit SecA (Escherichia coli (strain K12)) (UniProt P10408); assay: Assay to Identify E. coli SecA ATPase Inhibitors; type: functional; details: 30 µM
[2] = target: T1, Ubiquitin-activating enzyme e1, putative (Leishmania donovani (strain BPK282A1)) (UniProt E9BSI1); assay: Leishmania donovani Ubiquitin Activating Enzyme (LdE1); type: functional; details: 30 µM
T1 sequence (whole entry): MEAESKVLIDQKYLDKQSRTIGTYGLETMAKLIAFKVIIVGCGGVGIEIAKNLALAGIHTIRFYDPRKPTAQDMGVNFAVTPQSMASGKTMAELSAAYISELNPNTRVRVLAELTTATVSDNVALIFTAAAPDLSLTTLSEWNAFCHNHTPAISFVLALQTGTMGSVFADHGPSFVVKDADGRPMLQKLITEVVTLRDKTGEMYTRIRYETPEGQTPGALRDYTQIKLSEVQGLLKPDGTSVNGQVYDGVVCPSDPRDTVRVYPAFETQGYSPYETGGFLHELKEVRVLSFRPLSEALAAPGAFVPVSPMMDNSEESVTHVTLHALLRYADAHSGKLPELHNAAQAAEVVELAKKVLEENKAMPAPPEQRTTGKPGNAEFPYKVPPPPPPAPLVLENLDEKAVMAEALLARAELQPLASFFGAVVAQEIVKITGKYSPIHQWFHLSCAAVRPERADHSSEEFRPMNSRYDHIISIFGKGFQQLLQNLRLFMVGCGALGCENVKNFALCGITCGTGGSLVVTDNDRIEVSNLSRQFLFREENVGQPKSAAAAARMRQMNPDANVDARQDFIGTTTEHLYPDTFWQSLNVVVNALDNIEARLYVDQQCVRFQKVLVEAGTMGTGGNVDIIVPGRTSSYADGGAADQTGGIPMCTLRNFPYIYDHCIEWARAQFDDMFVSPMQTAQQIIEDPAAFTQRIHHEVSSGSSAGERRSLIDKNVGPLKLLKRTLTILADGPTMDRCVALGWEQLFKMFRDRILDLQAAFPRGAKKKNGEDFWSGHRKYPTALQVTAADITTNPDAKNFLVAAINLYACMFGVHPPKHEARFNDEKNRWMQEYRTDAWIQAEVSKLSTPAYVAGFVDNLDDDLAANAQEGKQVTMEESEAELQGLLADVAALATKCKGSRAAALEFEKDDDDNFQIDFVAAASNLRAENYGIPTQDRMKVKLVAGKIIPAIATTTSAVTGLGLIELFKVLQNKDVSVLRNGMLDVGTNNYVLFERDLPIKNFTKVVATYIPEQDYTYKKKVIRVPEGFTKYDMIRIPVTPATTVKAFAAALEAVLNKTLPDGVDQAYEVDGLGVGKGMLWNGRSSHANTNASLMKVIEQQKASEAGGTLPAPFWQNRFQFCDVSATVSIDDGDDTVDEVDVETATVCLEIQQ

[3] = target: AMP-activated protein kinase, AMPK (Homo sapiens) (UniProt P54646+O43741+P54619+Q9UGJ0+Q9Y478+Q13131+Q9UGI9); assay: AMP-dependent Kinase enzyme assay. An in vitro enzyme assay that detects ADP turnover that is directly proportional to AMPK activity. This uses naive AMPK that is activated during the assay with MK-8722; type: functional; details: 30 µM
[4] = target: Sialic acid-binding Ig-like lectin 9 (Homo sapiens) (UniProt Q9Y336); assay: Hs-Siglec9 ALPHAscreen SOP 20170721; details: 10 µM
Sequence of Sialic acid-binding Ig-like lectin 9 (Homo sapiens) (Q9Y336 whole entry): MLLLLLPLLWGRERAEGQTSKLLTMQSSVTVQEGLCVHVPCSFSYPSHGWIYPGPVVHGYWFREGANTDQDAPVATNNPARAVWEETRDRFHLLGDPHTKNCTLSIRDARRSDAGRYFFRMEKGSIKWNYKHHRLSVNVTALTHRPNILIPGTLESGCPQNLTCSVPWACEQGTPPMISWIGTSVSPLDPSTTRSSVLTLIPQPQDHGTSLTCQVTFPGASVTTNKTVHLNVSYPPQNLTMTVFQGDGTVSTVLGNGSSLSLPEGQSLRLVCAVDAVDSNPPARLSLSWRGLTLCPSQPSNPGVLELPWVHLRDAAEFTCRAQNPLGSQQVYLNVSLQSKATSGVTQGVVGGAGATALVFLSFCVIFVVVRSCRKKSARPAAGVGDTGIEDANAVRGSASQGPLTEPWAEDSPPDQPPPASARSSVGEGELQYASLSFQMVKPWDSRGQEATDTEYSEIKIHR

Trypanosoma cruzi = assay: Trypanosoma cruzi phosphomannomutase and mannose-1-phosphate guanylyltransferase assay; type: functional; details: 10 µM
[5] = target: T2, Arginase-2, mitochondrial (Homo sapiens) (UniProt P78540); assay: in vitro enzyme assay to detect the production of urea directly proportional to the activity of Arginase II; type: functional; details: 33.3 µM; further: in the data most compounds retested in dose-response had high values
T2 sequence (whole entry): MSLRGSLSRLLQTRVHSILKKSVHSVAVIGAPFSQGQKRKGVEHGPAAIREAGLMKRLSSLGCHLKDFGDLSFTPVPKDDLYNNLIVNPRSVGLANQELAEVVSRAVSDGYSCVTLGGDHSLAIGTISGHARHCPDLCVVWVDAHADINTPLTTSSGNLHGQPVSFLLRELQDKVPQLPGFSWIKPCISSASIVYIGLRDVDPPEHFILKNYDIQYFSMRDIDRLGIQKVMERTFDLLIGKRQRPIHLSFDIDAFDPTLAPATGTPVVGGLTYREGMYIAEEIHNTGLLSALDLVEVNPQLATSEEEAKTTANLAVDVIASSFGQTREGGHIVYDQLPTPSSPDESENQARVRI

[6] = target: T3, Proteasome subunit beta (Trypanosoma cruzi) (UniProt O96673); assay: Trypanosoma cruzi proteasome chymotrypsin-like activity (TcProtChymo) assay.; further: in the data most compounds retested in dose-response had high values; type: functional; details: 9.37 µM
T3 sequence (whole entry): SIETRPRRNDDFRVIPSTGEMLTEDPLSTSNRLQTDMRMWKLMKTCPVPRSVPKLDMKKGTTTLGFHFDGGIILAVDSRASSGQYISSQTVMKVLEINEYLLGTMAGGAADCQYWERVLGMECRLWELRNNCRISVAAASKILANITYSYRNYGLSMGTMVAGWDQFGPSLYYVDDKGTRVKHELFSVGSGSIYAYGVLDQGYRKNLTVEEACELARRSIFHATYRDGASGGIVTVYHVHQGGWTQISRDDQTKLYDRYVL

Homo sapiens = species on record: Homo sapiens; assay: To identify inhibition of the IFN signalling (Jak-Stat) pathway via expression of an eGFP reporter gene under the control of an IFN-stimulated response element (ISRE) containing MxA promoter.; type: functional; details: 30 µM
[7] = target: T4, Tyrosyl-tRNA synthetase, putative (Trypanosoma cruzi (strain CL Brener)) (UniProt Q4DSP6); assay: Trypanosoma cruzi tyrosyl tRNA synthetase (TcYRS) _High Tyrosine SOP; type: functional; details: 30 µM; further: in the data most compounds retested in dose-response had high values
T4 sequence (whole entry): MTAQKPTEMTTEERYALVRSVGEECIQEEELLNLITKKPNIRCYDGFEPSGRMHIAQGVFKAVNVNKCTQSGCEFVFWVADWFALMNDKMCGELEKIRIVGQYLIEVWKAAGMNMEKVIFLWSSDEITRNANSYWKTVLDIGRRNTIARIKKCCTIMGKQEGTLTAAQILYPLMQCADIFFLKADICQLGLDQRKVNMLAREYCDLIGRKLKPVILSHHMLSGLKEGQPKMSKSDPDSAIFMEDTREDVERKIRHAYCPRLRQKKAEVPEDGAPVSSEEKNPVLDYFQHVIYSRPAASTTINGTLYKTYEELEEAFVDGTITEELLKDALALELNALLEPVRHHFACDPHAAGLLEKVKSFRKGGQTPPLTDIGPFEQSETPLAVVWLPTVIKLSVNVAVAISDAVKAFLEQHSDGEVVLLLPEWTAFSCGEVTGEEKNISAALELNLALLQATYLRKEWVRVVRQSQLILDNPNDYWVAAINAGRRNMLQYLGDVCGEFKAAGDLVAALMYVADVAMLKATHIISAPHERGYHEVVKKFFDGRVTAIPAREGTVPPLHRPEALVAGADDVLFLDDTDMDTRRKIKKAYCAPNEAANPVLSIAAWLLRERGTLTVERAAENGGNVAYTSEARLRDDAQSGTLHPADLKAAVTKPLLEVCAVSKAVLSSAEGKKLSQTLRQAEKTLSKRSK

[8] = target: T4, Tyrosyl-tRNA synthetase, putative (Trypanosoma cruzi (strain CL Brener)); assay: Trypanosoma cruzi tyrosyl tRNA synthetase (TcYRS) SOP; type: functional; details: 30 µM
[9] = target: Chromo domain-containing protein 1 (Saccharomyces cerevisiae (strain ATCC 204508 / S288c) (Baker's yeast)) (UniProt P32657); assay: ScCHD-1 Enzyme Inhibition Assay; type: functional; details: 30 µM; further: in the data most compounds retested in dose-response had high values
Sequence of Chromo domain-containing protein 1 (Saccharomyces cerevisiae (strain ATCC 204508 / S288c) (Baker's yeast)) (P32657 whole entry, the tested form may be a part): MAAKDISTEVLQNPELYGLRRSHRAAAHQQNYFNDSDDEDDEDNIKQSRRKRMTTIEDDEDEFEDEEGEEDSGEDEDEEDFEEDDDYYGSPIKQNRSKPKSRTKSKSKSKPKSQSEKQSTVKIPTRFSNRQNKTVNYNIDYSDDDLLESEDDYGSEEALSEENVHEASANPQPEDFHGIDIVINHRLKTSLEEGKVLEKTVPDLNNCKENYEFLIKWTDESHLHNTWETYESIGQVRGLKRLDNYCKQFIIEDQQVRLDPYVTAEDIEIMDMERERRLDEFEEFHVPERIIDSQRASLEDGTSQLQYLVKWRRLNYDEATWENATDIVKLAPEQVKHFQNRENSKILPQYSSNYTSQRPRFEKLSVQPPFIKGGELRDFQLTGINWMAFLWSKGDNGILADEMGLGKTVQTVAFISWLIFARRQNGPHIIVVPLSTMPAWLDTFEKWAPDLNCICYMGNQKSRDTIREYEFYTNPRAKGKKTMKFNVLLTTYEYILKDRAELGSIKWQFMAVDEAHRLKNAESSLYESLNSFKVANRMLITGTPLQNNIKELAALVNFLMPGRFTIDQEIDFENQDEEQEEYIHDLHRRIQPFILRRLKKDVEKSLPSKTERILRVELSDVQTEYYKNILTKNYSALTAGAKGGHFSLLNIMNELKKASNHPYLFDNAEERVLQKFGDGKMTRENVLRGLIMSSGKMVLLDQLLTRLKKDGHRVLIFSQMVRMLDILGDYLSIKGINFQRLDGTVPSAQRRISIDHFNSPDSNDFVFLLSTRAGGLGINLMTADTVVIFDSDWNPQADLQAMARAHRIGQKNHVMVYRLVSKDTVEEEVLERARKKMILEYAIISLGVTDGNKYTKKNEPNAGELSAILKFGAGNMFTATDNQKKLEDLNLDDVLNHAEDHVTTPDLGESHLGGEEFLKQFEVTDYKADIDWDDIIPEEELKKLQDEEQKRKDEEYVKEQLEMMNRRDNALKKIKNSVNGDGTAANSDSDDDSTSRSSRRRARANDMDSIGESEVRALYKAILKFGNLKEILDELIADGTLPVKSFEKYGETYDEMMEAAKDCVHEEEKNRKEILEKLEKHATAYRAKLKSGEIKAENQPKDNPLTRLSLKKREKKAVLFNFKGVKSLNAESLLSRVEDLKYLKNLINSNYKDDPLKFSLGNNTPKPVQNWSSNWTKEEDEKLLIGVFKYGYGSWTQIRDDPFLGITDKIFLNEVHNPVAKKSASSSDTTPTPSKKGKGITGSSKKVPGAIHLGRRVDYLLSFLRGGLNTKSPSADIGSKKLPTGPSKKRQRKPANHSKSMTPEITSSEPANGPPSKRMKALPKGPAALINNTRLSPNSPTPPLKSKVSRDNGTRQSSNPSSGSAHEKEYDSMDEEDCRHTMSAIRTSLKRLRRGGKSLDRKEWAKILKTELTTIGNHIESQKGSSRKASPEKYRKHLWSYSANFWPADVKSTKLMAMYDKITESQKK

Sequence of Protein translocase subunit SecA (Escherichia coli (strain K12)) (P10408 whole entry): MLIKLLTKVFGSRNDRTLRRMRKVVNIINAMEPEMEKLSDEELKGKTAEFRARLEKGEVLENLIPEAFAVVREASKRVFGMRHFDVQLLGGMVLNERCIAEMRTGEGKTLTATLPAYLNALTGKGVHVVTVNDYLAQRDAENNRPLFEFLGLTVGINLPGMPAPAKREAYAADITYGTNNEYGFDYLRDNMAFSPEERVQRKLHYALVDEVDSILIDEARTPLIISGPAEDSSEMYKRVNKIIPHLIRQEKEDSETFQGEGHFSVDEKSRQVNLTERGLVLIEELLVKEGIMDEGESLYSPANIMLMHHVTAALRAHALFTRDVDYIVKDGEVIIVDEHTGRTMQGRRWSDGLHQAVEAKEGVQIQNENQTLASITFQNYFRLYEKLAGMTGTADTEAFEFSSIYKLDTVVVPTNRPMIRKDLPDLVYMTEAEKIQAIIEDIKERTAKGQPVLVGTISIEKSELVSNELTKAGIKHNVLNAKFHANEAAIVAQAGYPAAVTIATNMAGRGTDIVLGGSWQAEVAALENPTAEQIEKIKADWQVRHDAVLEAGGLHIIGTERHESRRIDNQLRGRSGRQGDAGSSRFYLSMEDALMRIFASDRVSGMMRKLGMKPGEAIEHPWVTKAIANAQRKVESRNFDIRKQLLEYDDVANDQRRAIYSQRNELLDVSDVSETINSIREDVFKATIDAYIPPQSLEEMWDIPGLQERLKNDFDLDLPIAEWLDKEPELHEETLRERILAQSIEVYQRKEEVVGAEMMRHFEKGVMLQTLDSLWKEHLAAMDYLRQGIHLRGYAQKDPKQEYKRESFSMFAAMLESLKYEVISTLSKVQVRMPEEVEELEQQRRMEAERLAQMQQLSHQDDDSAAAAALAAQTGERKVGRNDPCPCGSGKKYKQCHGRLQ

SMILES | Percent Effect [1] [%] | Percent Effect [2] [%] | Percent Effect [3] [%] | Percent Effect [4] [%] | Percent Effect (Trypanosoma cruzi) [%] | Percent Effect [5] [%] | Percent Effect [6] [%] | Percent Effect (Homo sapiens) [%] | Percent Effect [7] [%] | Percent Effect [8] [%] | Percent Effect [9] [%]
O=C1CCc2cc(-c3csc(CCN4CCCC4=O)n3)ccc2N1 | -2.58 | 20.8 | 4.11 | 2.39 | 0.936 | -4.98 | 5.41 | 22.8 | 15.5 | 19.5 | -7.82
O=C(c1ccc[nH]1)N1C[C@H]2CC[C@@H]1CN(c1ncccn1)C2 | -5.19 | 5.2 | 7.19 | 11.1 | 2.26 | -9.65 | 6.49 | -14.3 | 6.45 | 13.6 | -0.0272
Cc1nc(C2CCCN(C(=O)c3ccc(OCC4CC4)cc3)C2)no1 (stereo not given) | -11 | 15.8 | -2.79 | 21.9 | 10.9 | 3.24 | 7.19 | 0.288 | 5.42 | 25.9 | -8.85
CCN1CC(C(=O)NCc2ccnc(-n3ccnc3C)c2)CC1=O (stereo not given) | -2.69 | 0 | -12.9 | -7.63 | 0 | -3.18 | 3.02 | 20.3 | -1.07 | -2.5 | -4.95
CN(C)S(=O)(=O)N1CCC(Oc2ccc(C#N)cc2)CC1 | -1 | 1.39 | 2.51 | -6.53 | -6.12 | 1.77 | 16.8 | 17.2 | 2.1 | 2.56 | -0.203
COc1cc(CN(C)C(=O)Nc2cc(C)on2)ccc1SC | -9.88 | 5.41 | -3.24 | 0.0571 | -2.73 | -24.2 | 21.6 | 6.33 | 9.9 | 1.22 | -2.37
CCN1CCN(Cc2ccnc(-c3cccnc3)n2)CC1 | -8.52 | 20.3 | 0.102 | 1.94 | -0.79 | -1.62 | 15.3 | -6.28 | 4.3 | 16.9 | -29.4
COC(=O)c1sccc1S(=O)(=O)N1CCC(Oc2cccnn2)CC1 | -0.0971 | -5.48 | 16.5 | -5.94 | -3.33 | 1.36 | 9.58 | 9.58 | -6.45 | 0 | -3.65
Cc1ncsc1C(=O)N(C)CCc1ccncc1 | -2.19 | 2.63 | 9.05 | 3.98 | -0.564 | 0 | -1.84 | 16.7 | 2.45 | 4.88 | 5.09
COc1ccc(C(C)N2CCN(Cc3nccn3C)CC2)cc1Cl (stereo not given) | -3.06 | 2.6 | -0.681 | 9.44 | -1.87 | 0.712 | 11.3 | 9.04 | 2.91 | 0 | -0.322
